# The list is not random: actives were taken first. Their share in the collection is about 1.3%.
# SSB-PriA inh: inhibitors of Klebsiella pneumoniae PriA binding to SSB C-terminal tail, primary screen, biochemical, AlphaScreen. AlphaScreen SSBct-PriA binding, biotinylated peptide. inhibition, % at 33 µM. AID 1272365, 2023. 430,000 tested, 0.6% active; in the data active = inhibition mostly above about 37%, no sharp cut-off; inactive = mostly below about 20%;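 note: plate controls were negative control peptide for no effect and reference peptide for full effect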
# Mtb hypoxia inh: PubChem AID 1159583; M. tuberculosis hypoxia-regulated fluorescent reporter, fluorescence; fluorescence inhibition, % (concentration not given with the values); 300,000 tested, 0.1% active; in the data active = fluorescence inhibition mostly above about 23%, no sharp cut-off; inactive = mostly below about 17%
# VHR inh abs: VHR1 phosphatase inhibitors, primary screen, biochemical, absorbance, uHTS. Dual specificity protein phosphatase 3 (Homo sapiens), P51452. recombinant VHR phosphatase, pNPP absorbance. inhibition, % at 13.3 µM. 290,000 tested, 0.52% active; in the data active = inhibition above about 50%
# Target sequence (P51452 whole entry, looked up): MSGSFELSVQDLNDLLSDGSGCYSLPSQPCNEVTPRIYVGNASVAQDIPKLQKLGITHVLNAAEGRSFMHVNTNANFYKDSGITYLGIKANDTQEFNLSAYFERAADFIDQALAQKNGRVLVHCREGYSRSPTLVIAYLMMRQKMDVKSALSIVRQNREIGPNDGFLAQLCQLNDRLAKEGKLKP
# 3CLpro inhibitor: SARS-CoV 3CLpro protease inhibitors, primary screen, biochemical, quenched FRET | recombinant SARS-CoV 3CLpro, quenched FRET peptide cleavage | inhibition, % at 6 µM | 290,000 tested, 0.14% active | AID 1706, 2009; in the data active = inhibition above about 12%
# CCHF vOTU inh-1: CCHFV vOTU protease inhibitors, primary screen, biochemical, Pep-AMC substrate, fluorescence; Crimean-Congo hemorrhagic fever virus L polyprotein viral ovarian tumor (vOTU) protease …; inhibition, % at 11.5 µM; 370,000 tested, 0.55% active; AID 651958, 2012; note: 0% = vehicle wells with enzyme and 100% = no enzyme wells
# CCHF vOTU inh-2: CCHFV vOTU protease inhibitors, confirmation, biochemical, Pep-AMC substrate, fluorescence | inhibition, % at 11.5 µM | AID 686976, 2013 | 1,900 tested, 17% active | Recombinant CCHFV vOTU | shares compounds with CCHF vOTU inh-1
# Starred values were filed as active, the others as inactive; · = no result shown. Cut-off read from the data, not from the text of the source, unless noted: active = inhibition above about 30%; inactive = the rest.
SMILES,SSB-PriA inh,Mtb hypoxia inh,VHR inh abs,3CLpro inhibitor,CCHF vOTU inh-1,CCHF vOTU inh-2
COc1ccc(C2NC(=O)NC(C)=C2C(=O)OC2CCCCC2)cc1 (stereo not given),·,·,·,·,42.2*,-3.6
CC(C)C(=O)NC(NC(=S)Nc1cccc2cccnc12)C(Cl)(Cl)Cl (stereo not given),5.9,5.9,14.7,3.7,-9.8,·
O=C(CC1SC(=O)N(Cc2ccccc2Cl)C1=O)Nc1nccs1 (stereo not given),-11.9,2.5,4.8,4.5,-7.1,·
Cc1ccc(/C=C(\C#N)C(=O)NCC2CCCO2)o1 (stereo not given),-7.0,9.4,-3.4,-0.7,-1.9,·
C=CCn1c(COc2ccc(C)cc2)nnc1SCC(=O)c1ccc(-c2ccccc2)cc1,·,·,·,·,29.8*,19.2
CC1C/C(=C\c2ccccc2[N+](=O)[O-])c2nc3ccccc3c(C(=O)O)c2C1 (stereo not given),-6.2,6.1,25.9,-2.3,32.5*,-10.4
COc1ccc(CCC(=O)Nc2ccc3nc(C)n(-c4ccc(F)cc4)c(=O)c3c2)cc1,2.0,·,·,·,·,·
Cc1cc(C(=O)NCCn2ccnc2-c2ncccn2)no1,-7.0,·,·,·,·,·
CN(C(=S)Nc1ccc(SC(F)F)cc1)c1ccc(O)cc1,9.0,·,25.5,6.5,29.5*,-28.8
O=S(=O)(Nc1cc(Sc2cccc3cccnc23)c(O)c2ccccc12)c1ccc(F)cc1,104.1,·,2.1,5.1,82.7*,-5.1
O=C(NCc1ccccn1)C1CCCN(S(=O)(=O)c2ccccc2)C1 (stereo not given),-1.9,-5.1,-5.0,-3.2,-10.9,·
Cc1cccc(NC(=O)Cn2c(=O)n(-c3ccc(CC(=O)NC4CC4)cc3)c(=O)c3ccccc32)c1C,-3.0,·,·,·,·,·
COc1ccc(CNC(=O)CN(Cc2ccccc2)S(=O)(=O)c2ccc(Cl)cc2)cc1,-15.2,1.9,10.4,-0.2,24.4,·
COc1ccc(S(=O)(=O)N2CCN(Cc3ccc(Cl)cc3)CC2)cc1,-15.0,10.3,4.8,-1.2,33.2*,-0.4
CCOc1cc(C(=O)Nc2ccc(S(=O)(=O)Nc3nnc(CC)s3)cc2)cc(OCC)c1OCC,4.6,-3.7,-16.2,10.3,38.5*,-0.1
CC(=O)c1cccc(N(CC(=O)NC2CCCC2)C(=O)CNC(=O)c2cccs2)c1,1.8,8.9,26.3,0.7,36.5*,-17.5
COC(=O)Nc1ccc(S(=O)(=O)N2CCC(C(=O)N3CCC(C)CC3)CC2)cc1,0.1,0.9,9.3,2.6,41.6*,-19.5
CC1CCC2C(=O)N(c3ccccc3OC(=O)c3ccccc3)C(=O)C2C1 (stereo not given),-10.8,7.4,17.2,5.0,0.8,·
COc1ccc(C(O)c2nccc3cc(OC)c(OC)cc23)cc1OC (stereo not given),5.2,11.8,4.0,1.5,89.5*,-10.0
COc1ccc(C(=O)N(Cc2ccco2)Cc2cccs2)c(O)c1,4.6,12.3,-12.1,-0.3,34.4*,-1.1
O=C(NCCn1nc(-c2ccccn2)c2c1CCCC2)c1ccsc1,-6.0,·,·,·,·,·
O=C(CN1CCCN(Cc2cccc(F)c2)S1(=O)=O)Nc1cccc(C(F)(F)F)c1,-9.0,·,·,·,·,·
Cc1nnc(N/N=C/c2ccccc2F)n1N,·,·,31.1,1.9,75.2*,-14.1
COCCNC(=O)c1cccc(S(=O)(=O)N2CC3(C)CC2CC(C)(C)C3)c1 (stereo not given),-31.2,1.8,·,·,33.0*,-13.3
CC1(OC(=O)C2CCCC2)C(=O)C=C2C=C(c3ccsc3)N(CCCCO)C=C2C1=O (stereo not given),-10.6,6.7,22.5,·,30.1*,34.5*
Cc1noc(C)c1CC(=O)NCC1CCN(S(=O)(=O)c2cccnc2)CC1,-13.0,·,·,·,·,·
O=S(=O)(Nc1nc(-c2ccccc2)cs1)c1cccc(C(F)(F)F)c1,-11.9,7.3,25.9,3.2,32.5*,11.7
O=C1c2cccc3cccc(c23)C(=O)N1CC1CCN(C[C@H](O)COc2ccc(F)cc2)CC1,-5.0,·,·,·,·,·
N#Cc1nccnc1N1CCC(CNC(=O)c2ccco2)CC1,-10.0,·,·,·,·,·
